Data taken from PubChem BioAssay (Tox21).
Results filed as inconclusive are left out. The source made the active and inactive calls. Calls come from the whole dose curve.
% is set by controls: 0 for no effect and ±100 for the full control effect.

Test system: not listed separately
Test: qHTS assay to identify small molecule agonists of the AP-1 signaling pathway (AID 1159526)
Conditions: ME-180 (cervical carcinoma) AP-1-bla reporter, beta-lactamase FRET ratio, 5 h; series mostly up to 76.8 µM; activation: at the top concentration
In the case of `CCC(=O)c1ccccc1`, the “activation” value is reported as -5.92% (inactive).
In the case of `CNC(=O)N(C)c1nc2ccccc2s1`, the “activation” value is reported as -0.224% (inactive).
With `COc1ccc(C(=O)N2CCCC2=O)cc1` the “activation” value was 0.29% [at 35.3 µM] (inactive).
For `COC(=O)C(C)Oc1ccc(Oc2ccc(Cl)cc2Cl)cc1` (stereo not drawn), the “activation” value was 5.31% (inactive).
For `Clc1ccccc1N1CCNCC1`, the “activation” value was -0.756% [at 35.3 µM] (inactive).
For `Fc1cc(Br)ccc1CBr`, the “activation” value was 0.0495% [at 35.3 µM] (inactive).
For `CN/C(=N\[N+](=O)[O-])NCC1CCOC1` (stereo not drawn), the “activation” value was -2.88% (inactive).
In the case of `CC(C1CC1)C(O)(Cn1cncn1)c1ccc(Cl)cc1` (stereo not drawn), the “activation” value is reported as 3.46% (inactive).
For `C[N+](=O)[O-]`, the “activation” value was -3.6% (inactive).
In the case of `Nc1c(Br)cc([N+](=O)[O-])cc1[N+](=O)[O-]`, the “activation” value is reported as -8.84% (inactive).
In the case of `CSc1ccc(C(=O)C(C)(C)N2CCOCC2)cc1`, the “activation” value is reported as 9.73% (inactive).
In the case of `O=C(Oc1ccc(Br)cc1)N1CCN2CCC1CC2`, the “activation” value is reported as 2.35% (inactive).
For `COc1cc(OC)nc(NC(=O)NS(=O)(=O)c2ncccc2OCC(F)(F)F)n1`, the “activation” value was -5.16% (inactive).
With `CCS(=O)(=O)CCSP(=O)(OC)OC` the “activation” value was -2.12% (inactive).
With `O=[N+]([O-])c1ccc(CBr)cc1` the “activation” value was -0.578% (inactive).
With `CC1=NNC(=O)N(/N=C/c2cccnc2)C1` the “activation” value was 6.59% (inactive).
In the case of `Cc1cccc(C#N)c1`, the “activation” value is reported as 0.982% (inactive).
For `C(CCOCC1CO1)COCC1CO1` (stereo not drawn), the “activation” value was -1.78% (inactive).
In the case of `CC1=C(C(=O)O)N2C(=O)[C@@H](N)[C@H]2SC1`, the activation is reported as -1.04% [at 15.8 µM] (inactive).
For `CC1=C(C(=O)Nc2ccccc2)S(=O)(=O)CCO1`, the “activation” value was -5.54% (inactive).
With `CC(C)CC#N` the “activation” value was -4.78% (inactive).
For `Cc1ccccc1CO[C@@H]1C[C@@]2(C(C)C)CC[C@]1(C)O2`, the “activation” value was 15.7% (inactive).
With `CCOP(=O)(OCC)OP(=O)(OCC)OCC` the “activation” value was 7.37% (inactive).
For `CC(=O)C(Cl)Cl`, the “activation” value was -0.624% (inactive).
With `CSc1nc(N=[N+]=[N-])nc(NC(C)C)n1` the “activation” value was -2.19% (inactive).
In the case of `c1cc2c(c(N3CCNCC3)c1)OCCO2`, the “activation” value is reported as -0.401% [at 35.3 µM] (inactive).
With `N#CCNCC#N` the “activation” value was -1.32% (inactive).
In the case of `Clc1cccc(N2CCNCC2)c1`, the “activation” value is reported as 0.419% [at 35.3 µM] (inactive).
For `O=CNC(N1CCN(C(NC=O)C(Cl)(Cl)Cl)CC1)C(Cl)(Cl)Cl` (stereo not drawn), the “activation” value was -0.158% (inactive).
For `CCC(C)(C)c1cc(-n2nc3ccccc3n2)c(O)c(C(C)(C)CC)c1`, the “activation” value was -6.27% (inactive).
With `CCN(Cc1ccc(Cl)nc1)/C(=C/[N+](=O)[O-])NC` the “activation” value was -1.68% [at 35.3 µM] (inactive).
In the case of `CCC(Cl)[N+](=O)[O-]` (stereo not drawn), the “activation” value is reported as 3.31% (inactive).
In the case of `Cc1cc(C)c(C(=O)P(=O)(C(=O)c2c(C)cc(C)cc2C)c2ccccc2)c(C)c1`, the “activation” value is reported as 13.2% (inactive).

Molecular target: Retinoic acid receptor RXR-alpha (Homo sapiens) (UniProt P19793)
Sequence (P19793 whole entry, looked up): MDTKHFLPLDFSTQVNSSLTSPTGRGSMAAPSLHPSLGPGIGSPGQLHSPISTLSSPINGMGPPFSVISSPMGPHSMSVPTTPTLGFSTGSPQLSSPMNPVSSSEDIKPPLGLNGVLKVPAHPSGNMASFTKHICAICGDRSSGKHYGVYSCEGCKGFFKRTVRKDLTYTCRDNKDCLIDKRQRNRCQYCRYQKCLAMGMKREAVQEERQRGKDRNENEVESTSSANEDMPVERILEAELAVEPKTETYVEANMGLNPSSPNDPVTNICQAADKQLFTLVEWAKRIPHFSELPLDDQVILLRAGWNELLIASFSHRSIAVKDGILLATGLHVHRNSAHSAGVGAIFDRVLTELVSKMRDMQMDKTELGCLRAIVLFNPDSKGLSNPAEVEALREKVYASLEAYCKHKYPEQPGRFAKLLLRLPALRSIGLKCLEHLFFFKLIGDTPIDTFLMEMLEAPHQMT
Test: qHTS assay to identify small molecule agonists of the RXR signaling pathway (AID 1159527); note: nearly all actives have a fitted effect of over 35% in size
Conditions: HEK293T RXRa-UAS-bla, beta-lactamase ratio, 16 h; series mostly up to 76.8 µM; activation: at the top concentration
Summary of the method: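 Read-out: beta-lactamase FRET ratio (405 nm excitation, 460 and 530 nm emission) after 2 hr substrate loading at room temperature. Cells were RXR-alpha-UAS-bla HEK 293T treated with compounds for 16 hr in 2% charcoal-stripped FBS medium.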
With `CCC(=O)c1ccccc1` the “activation” value was -7.25% (inactive).
With `COc1ccc(C(=O)N2CCCC2=O)cc1` the “activation” value was 3.65% [at 35.3 µM] (inactive).
In the case of `Clc1ccccc1N1CCNCC1`, the “activation” value is reported as 2.2% [at 35.3 µM] (inactive).
With `Fc1cc(Br)ccc1CBr` the “activation” value was 0.628% [at 35.3 µM] (inactive).
With `C[N+](=O)[O-]` the “activation” value was 8.45% (inactive).
With `Nc1c(Br)cc([N+](=O)[O-])cc1[N+](=O)[O-]` the “activation” value was -11.6% (inactive).
With `CSc1ccc(C(=O)C(C)(C)N2CCOCC2)cc1` the “activation” value was -8.66% (inactive).
With `COc1cc(OC)nc(NC(=O)NS(=O)(=O)c2ncccc2OCC(F)(F)F)n1` the “activation” value was 9.47% (inactive).
With `O=C1CN2CCOC2(c2ccccc2Cl)c2cc(Cl)ccc2N1` (stereo not drawn) the “activation” value was -6.5% [at 35.3 µM] (inactive).
With `C(CCOCC1CO1)COCC1CO1` (stereo not drawn) the “activation” value was 2.57% (inactive).
In the case of `CC1=C(C(=O)O)N2C(=O)[C@@H](N)[C@H]2SC1`, the activation is reported as 0.217% [at 15.8 µM] (inactive).
In the case of `CSc1nc(N=[N+]=[N-])nc(NC(C)C)n1`, the “activation” value is reported as -10.3% (inactive).
In the case of `c1cc2c(c(N3CCNCC3)c1)OCCO2`, the “activation” value is reported as 8.52% [at 35.3 µM] (inactive).
With `CCC(Cl)[N+](=O)[O-]` (stereo not drawn) the “activation” value was 4.42% (inactive).
In the case of `Cc1cc(C)c(C(=O)P(=O)(C(=O)c2c(C)cc(C)cc2C)c2ccccc2)c(C)c1`, the “activation” value is reported as -5.89% (inactive).
